Results filed as inconclusive are left out. A call without a number means that no potency is given here. Active and inactive are the calls of the source. The call rests on the fitted dose curve.

Sequence of 5-hydroxytryptamine receptor 2A (Homo sapiens) (P28223 whole entry, looked up): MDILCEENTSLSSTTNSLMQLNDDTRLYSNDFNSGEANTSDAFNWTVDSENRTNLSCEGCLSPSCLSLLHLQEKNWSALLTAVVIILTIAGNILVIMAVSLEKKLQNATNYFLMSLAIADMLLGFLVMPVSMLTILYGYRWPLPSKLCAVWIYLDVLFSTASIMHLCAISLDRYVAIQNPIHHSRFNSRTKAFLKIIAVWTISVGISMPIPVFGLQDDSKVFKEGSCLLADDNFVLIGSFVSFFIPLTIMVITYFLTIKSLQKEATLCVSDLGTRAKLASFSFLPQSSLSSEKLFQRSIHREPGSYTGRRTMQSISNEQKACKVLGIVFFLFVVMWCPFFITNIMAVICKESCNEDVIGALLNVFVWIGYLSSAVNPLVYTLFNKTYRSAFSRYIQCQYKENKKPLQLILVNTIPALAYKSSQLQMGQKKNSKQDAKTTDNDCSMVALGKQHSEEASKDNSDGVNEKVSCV
Sequence of Muscarinic acetylcholine receptor M1 (Homo sapiens) (P11229 whole entry, looked up): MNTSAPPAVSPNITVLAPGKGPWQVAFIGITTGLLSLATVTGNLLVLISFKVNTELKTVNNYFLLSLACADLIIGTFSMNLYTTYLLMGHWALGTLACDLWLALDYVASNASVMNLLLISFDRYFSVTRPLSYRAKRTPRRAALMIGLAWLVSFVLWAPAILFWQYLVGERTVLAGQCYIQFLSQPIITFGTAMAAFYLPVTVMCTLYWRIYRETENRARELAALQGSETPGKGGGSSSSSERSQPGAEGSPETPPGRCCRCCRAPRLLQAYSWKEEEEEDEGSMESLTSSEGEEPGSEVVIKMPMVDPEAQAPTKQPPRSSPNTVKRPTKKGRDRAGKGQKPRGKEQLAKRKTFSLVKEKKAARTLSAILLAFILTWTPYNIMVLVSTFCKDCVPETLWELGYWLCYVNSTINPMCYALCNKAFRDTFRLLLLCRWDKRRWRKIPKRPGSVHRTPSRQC

One test has as its target 5-hydroxytryptamine receptor 2A (Homo sapiens) (UniProt P28223). Put plainly: 5-hydroxytryptamine receptor 2A (HTR2A) small molecule agonists, cell-based qHTS assay (AID 1963587). Further: nearly all actives have a fitted effect of over 30% in size. The settings on record: HTR2A-CHO cells, calcium flux fluorescence, agonist mode; series mostly up to 76.8 µM. Summed up: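 CHO cells stably expressing human HTR2A, plated 18 h, loaded with calcium dye 1 h at 37 C. Agonist mode: compounds added and intracellular calcium fluorescence recorded kinetically for 2 min at 1 sec intervals.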
A general note: qHTS replaces the single test concentration by a dilution series.
In the case of `Cc1cccc(OP(=O)(Oc2cccc(C)c2)Oc2cccc(C)c2)c1`, the Potency result was “inactive”.

Turning to `O=C(Nc1ccc2[nH]ccc2c1)c1cc2cc(F)ccc2n1Cc1cccc(F)c1`, the Potency result was “inactive”.

Regarding `CSc1ccc(C(=O)C(C)(C)N2CCOCC2)cc1`, the Potency result was “inactive”.

`COP(=S)(OC)Oc1c(Cl)cc(C)cc1Cl`: the Potency result is “inactive”.

Another test deals with Muscarinic acetylcholine receptor M1 (Homo sapiens) (UniProt P11229). Nature of the test: Cholinergic receptor muscarinic 1 (CHRM1) small molecule antagonists, cell-based qHTS assay (AID 1963588). Further: nearly all actives have a fitted effect of over 40% in size. Further: potency means the concentration at half of the fitted maximal effect. The settings on record: CHRM1-CHO antagonist mode, calcium flux fluorescence; series mostly up to 61.5 µM. In a few lines:
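Compounds were tested at 15 concentrations in three independent runs. Dye-loaded CHRM1-CHO cells were exposed 5 min at room temperature before stimulation by acetylcholine added at 50nM. Intracellular calcium was read kinetically on FDSS for 3 min.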
For `CCCN(CCC)C(=O)Cc1c(-c2ccc(Cl)cc2)nc2ccc(Cl)cn12`, the Potency entry was “inactive”.

`CC(C)[C@H](C(=O)O[C@H](C#N)c1cccc(Oc2ccccc2)c1)c1ccc(Cl)cc1`: the Potency result is “inactive”.

In the case of `CCC(C(N)=O)N1CCCC1=O` (stereo not drawn), the Potency result was “inactive”.

Turning to `CCOC(=O)C(Cl)Cc1cc(-n2nc(C)n(C(F)F)c2=O)c(F)cc1Cl` (stereo not drawn), the Potency entry is “inactive”.

Consider `Oc1ccc2ccc3cccc4ccc1c2c34`, for which the Potency entry is “inactive”.

Consider `O=C(O)CCCCCCNC1c2ccccc2CCc2ccccc21`, for which the Potency entry is “inactive”.

For the compound `COP(=O)(OC)O/C(=C\Cl)c1cc(Cl)c(Cl)cc1Cl`, the Potency result is “inactive”.

Take `CS(=O)(=O)c1ccc(C(=O)C2C(=O)CCCC2=O)c(Cl)c1COCC(F)(F)F`: the Potency entry was “inactive”.

Regarding `CCCCC(=O)Cl`, the Potency entry was “inactive”.

Regarding `COC(=O)C(C)N(C(=O)c1ccco1)c1c(C)cccc1C` (stereo not drawn), the Potency result was “inactive”.

As for `COc1cnc(OC)n2nc(NS(=O)(=O)c3c(OCC(F)F)cccc3C(F)(F)F)nc12`, the Potency result was “inactive”.

`COC1=CC(=O)O[C@@H](CCc2ccccc2)C1`: the Potency entry was “inactive”.

Regarding `O=C1C(Cl)C(CCl)CN1c1cccc(C(F)(F)F)c1` (stereo not drawn), the Potency entry was “inactive”.

On to `CCCCCCCC(=O)Cl`, for which the Potency result was “inactive”.

Consider `CCCCCCCCCCCCN(C)C`, for which the Potency entry was “inactive”.

Take `C=CC[C@]1(O)CC[C@H]2[C@@H]3CCC4=CC(=O)CCC4=C3C=C[C@@]21C`: the Potency entry is “inactive”.

For the compound `Cc1cccc2sc3nncn3c12`, the Potency result is “inactive”.

For `CCCCC(CC)COC(=O)OOC(C)(C)C` (stereo not drawn), the Potency result is “inactive”.

As for `CCOP(=O)(OCC)O/C(=C/Cl)c1ccc(Cl)cc1Cl`, the Potency result was “inactive”.

Regarding `CNNC`, the Potency result is “inactive”.

In the case of `C=C(Cl)CSC(=S)N(CC)CC`, the Potency result was “inactive”.

Consider `Nc1ccc(Cl)cc1C(=O)c1ccccc1F`, for which the Potency result is “inactive”.

For `C[C@]12C=CC(=O)C=C1CC[C@@H]1[C@@H]2CC[C@@]2(C)[C@H]1CC[C@]2(C)O`, the Potency entry was “inactive”.

Take `COc1cc(CC(C)N)c(OC)cc1Br` (stereo not drawn): the Potency is 17.3 µM (active).

On to `O=C(Nc1ccc2[nH]ccc2c1)c1cc2cc(F)ccc2n1Cc1cccc(F)c1`, for which the Potency entry is “inactive”.

Regarding `CSc1ccc(C(=O)C(C)(C)N2CCOCC2)cc1`, the Potency entry is “inactive”.

`COP(=S)(OC)Oc1c(Cl)cc(C)cc1Cl`: the Potency result is “inactive”.

The next test shares this target. Put plainly: Cholinergic receptor muscarinic 1 (CHRM1) small molecule agonists, cell-based qHTS assay (AID 1963589). Further: nearly all actives have a fitted effect of over 35% in size. The settings on record: CHRM1-CHO cells, agonist mode, calcium flux fluorescence; series mostly up to 76.8 µM. In a few lines:
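Fluorescent calcium dye reports M1 activation in stably transfected CHO cells. Compounds, 15 concentrations, added after 1 h dye loading at 37 C; kinetic reading at 1 sec intervals.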
`CCCN(CCC)C(=O)Cc1c(-c2ccc(Cl)cc2)nc2ccc(Cl)cn12`: the Potency entry was “inactive”.

As to `CC(C)[C@H](C(=O)O[C@H](C#N)c1cccc(Oc2ccccc2)c1)c1ccc(Cl)cc1`, the Potency result is “inactive”.

Turning to `CCC(C(N)=O)N1CCCC1=O` (stereo not drawn), the Potency result is “inactive”.

For the compound `CCOC(=O)C(Cl)Cc1cc(-n2nc(C)n(C(F)F)c2=O)c(F)cc1Cl` (stereo not drawn), the Potency entry was “inactive”.

`CCO/N=C(\CC)C1=C(O)CC(c2c(C)cc(C)cc2C)CC1=O` (stereo not drawn): the Potency result was “inactive”.

For the compound `Oc1ccc2ccc3cccc4ccc1c2c34`, the Potency entry was “inactive”.

As to `O=C(O)CCCCCCNC1c2ccccc2CCc2ccccc21`, the Potency result is “inactive”.

As for `COP(=O)(OC)O/C(=C\Cl)c1cc(Cl)c(Cl)cc1Cl`, the Potency result was “inactive”.

Consider `CCCCC(=O)Cl`, for which the Potency result was “inactive”.

In the case of `COC(=O)C(C)N(C(=O)c1ccco1)c1c(C)cccc1C` (stereo not drawn), the Potency entry is “inactive”.

Turning to `COc1cnc(OC)n2nc(NS(=O)(=O)c3c(OCC(F)F)cccc3C(F)(F)F)nc12`, the Potency result is “inactive”.

With `COC1=CC(=O)O[C@@H](CCc2ccccc2)C1`, the Potency result was “inactive”.

For `O=C1C(Cl)C(CCl)CN1c1cccc(C(F)(F)F)c1` (stereo not drawn), the Potency entry was “inactive”.

Consider `ClC(Cl)C(Cl)Cl`, for which the Potency entry was “inactive”.

`CCCCCCCC(=O)Cl`: the Potency result was “inactive”.

As to `CCCCCCCCCCCCN(C)C`, the Potency entry was “inactive”.

As to `C=CC[C@]1(O)CC[C@H]2[C@@H]3CCC4=CC(=O)CCC4=C3C=C[C@@]21C`, the Potency result was “inactive”.

Take `Cc1cccc2sc3nncn3c12`: the Potency result was “inactive”.

On to `CCCCC(CC)COC(=O)OOC(C)(C)C` (stereo not drawn), for which the Potency entry was “inactive”.

On to `C=C(Cl)CSC(=S)N(CC)CC`, for which the Potency entry is “inactive”.

For the compound `O=C(CBr)Nc1ccc(Cl)cc1C(=O)c1ccccc1F`, the Potency result is “inactive”.

In the case of `COc1ccc(C=O)cc1O`, the Potency entry was “inactive”.

In the case of `C[C@]12C=CC(=O)C=C1CC[C@@H]1[C@@H]2CC[C@@]2(C)[C@H]1CC[C@]2(C)O`, the Potency result is “inactive”.

Regarding `COc1cc(CC(C)N)c(OC)cc1Br` (stereo not drawn), the Potency entry is “inactive”.

Take `N#CCCl`: the Potency result is “inactive”.

With `CCCCCCCCCCCCCN1CC(C)OC(C)C1` (stereo not drawn), the Potency result was “inactive”.

Consider `CCN(CC)c1c([N+](=O)[O-])cc(C(F)(F)F)c(N)c1[N+](=O)[O-]`, for which the Potency result is “inactive”.

As for `Cc1cccc(OP(=O)(Oc2cccc(C)c2)Oc2cccc(C)c2)c1`, the Potency entry is “inactive”.

Regarding `O=C(Nc1ccc2[nH]ccc2c1)c1cc2cc(F)ccc2n1Cc1cccc(F)c1`, the Potency result was “inactive”.

As to `CSc1ccc(C(=O)C(C)(C)N2CCOCC2)cc1`, the Potency entry is “inactive”.

Regarding `COP(=S)(OC)Oc1c(Cl)cc(C)cc1Cl`, the Potency entry was “inactive”.

Tested on in the next test: not listed separately
Put plainly: cAMP Responsive Elements (CRE) small molecule agonists, cell-based qHTS assay (AID 1963590). The settings on record: CRE-bla HEK293T, beta-lactamase FRET ratio, 3 h; series mostly up to 92.4 µM. Summed up:
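Compound exposure lasted 3 h at 37 C/5% CO2 in CRE-bla HEK 293T cells grown in assay medium with 10% dialyzed FBS and 25 mM HEPES. Reporter signal came from LiveBLAzer B/G FRET substrate, 2 h, room temperature.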
For `CCN(CC)C(=O)N[C@@H]1C=C2c3cccc4[nH]cc(c34)C[C@@H]2N(C)C1`, the Potency result was “inactive”.

In the case of `O=[N+]([O-])c1ccc2c3c(cccc13)CC2`, the Potency entry was “inactive”.

`CCC(C(N)=O)N1CCCC1=O` (stereo not drawn): the Potency result was “inactive”.

Take `Oc1ccc2ccc3cccc4ccc1c2c34`: the Potency result was “inactive”.

`O=C(O)CCCCCCNC1c2ccccc2CCc2ccccc21`: the Potency result was “inactive”.

On to `COP(=O)(OC)O/C(=C\Cl)c1cc(Cl)c(Cl)cc1Cl`, for which the Potency result was “inactive”.

In the case of `CCCCC(=O)Cl`, the Potency entry is “inactive”.

As for `COC(=O)C(C)N(C(=O)c1ccco1)c1c(C)cccc1C` (stereo not drawn), the Potency result is “inactive”.

On to `ClC(Cl)C(Cl)Cl`, for which the Potency entry was “inactive”.

For `CCCCCCCCCCCCN(C)C`, the Potency result was “inactive”.

`Cc1cccc2sc3nncn3c12`: the Potency entry is “inactive”.

Turning to `CCCCC(CC)COC(=O)OOC(C)(C)C` (stereo not drawn), the Potency entry was “inactive”.

Turning to `C=C(Cl)CSC(=S)N(CC)CC`, the Potency entry was “inactive”.

For `O=C(CBr)Nc1ccc(Cl)cc1C(=O)c1ccccc1F`, the Potency entry was “inactive”.

Turning to `Nc1ccc(Cl)cc1C(=O)c1ccccc1F`, the Potency result was “inactive”.

Regarding `COc1cc(CC(C)N)c(OC)cc1Br` (stereo not drawn), the Potency entry is “inactive”.

With `CCCCCCCCCCCCCN1CC(C)OC(C)C1` (stereo not drawn), the Potency result was “inactive”.

In the case of `Cc1cccc(OP(=O)(Oc2cccc(C)c2)Oc2cccc(C)c2)c1`, the Potency entry is “inactive”.

As for `CSc1ccc(C(=O)C(C)(C)N2CCOCC2)cc1`, the Potency entry was “inactive”.

As to `NC1=NC(=O)C(c2ccccc2)O1` (stereo not drawn), the Potency result is “inactive”.

`COP(=S)(OC)Oc1c(Cl)cc(C)cc1Cl`: the Potency result is “inactive”.

The record behind these values is PubChem BioAssay (Tox21).
